“And” between values parts separate entries of the source, which are not always exact repeats. Identical values can stand only once. The source made the active and inactive calls.
Columns and labels:
[1] = optical density shifts of acrAB sulA E. coli – strain DRC41, OD650, 48 h, E. coli filamentation inducer project, primary screen (AID 1152); settings: higher = more signal, called active from +8 up or from −8 down;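 further: E. coli MC1000 strain DRC41 lacking acrAB efflux pump and sulA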
[2] = probe aLefty1 binding on compound microarray – biochemical, small-molecule microarray, 635/667 nm fluorescence, primary screen (AID 1153); settings: higher = more signal;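 further: score merges spot fluorescence with signal-to-noise ratio from the scanned slide images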
[3] = plasmodial surface anion channel blockers, osmotic lysis – cell-based, P. falciparum Indochina, OD700, 1 h, primary screen (AID 1154); settings: P. falciparum Indochina infected RBC osmotic lysis, higher = more signal, called active from +8 up or from −8 down
[4] = plasmodial surface anion channel blockers, osmotic lysis – cell-based, P. falciparum Indochina, OD700, 2 h, primary screen (AID 1155);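 further: lysis reports solute entry through the parasite surface anion channel PSAC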; settings: P. falciparum Indochina infected erythrocytes, higher = more signal, called active from +8 up or from −8 down
[5] = changes in parasitized red cell lysis, either direction – P. falciparum Indochina, OD700, 3 h, PSAC antagonist project, primary screen (AID 1156); settings: P. falciparum-infected erythrocytes, osmotic lysis, higher = more signal, called active from +8 up or from −8 down
[6] = plasmodial surface anion channel blockers, osmotic lysis – cell-based, P. falciparum Indochina, OD700, 18 h, primary screen (AID 1157); settings: P. falciparum Indochina infected erythrocytes, osmotic lysis OD700, 18 h; higher = more signal, called active from +8 up or from −8 down
[7] = S6 kinase pathway phospho-S6 level changes – cell-based, A549, cytoblot, luminescence, serum-stimulated, primary screen (AID 1158); settings: 5 h, higher = more signal;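 further: serum-stimulated A549 lung adenocarcinoma cells; signal is phosphorylated S6 detected by cytoblot immunostaining with HRP secondary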
[8] = biological target: NADPH oxidase 2 (Homo sapiens) (UniProt P04839); test: compounds shifting NOX2 Amplex Red fluorescence – cell-based, HEK293-NOX2, PMA-stimulated, NOX inhibitor project, primary screen (AID 1159); settings: 45 min, higher = more signal, called active from +8 up or from −8 down; further: test concentration not given here
Sequence of NADPH oxidase 2 (Homo sapiens) (P04839 whole entry, looked up): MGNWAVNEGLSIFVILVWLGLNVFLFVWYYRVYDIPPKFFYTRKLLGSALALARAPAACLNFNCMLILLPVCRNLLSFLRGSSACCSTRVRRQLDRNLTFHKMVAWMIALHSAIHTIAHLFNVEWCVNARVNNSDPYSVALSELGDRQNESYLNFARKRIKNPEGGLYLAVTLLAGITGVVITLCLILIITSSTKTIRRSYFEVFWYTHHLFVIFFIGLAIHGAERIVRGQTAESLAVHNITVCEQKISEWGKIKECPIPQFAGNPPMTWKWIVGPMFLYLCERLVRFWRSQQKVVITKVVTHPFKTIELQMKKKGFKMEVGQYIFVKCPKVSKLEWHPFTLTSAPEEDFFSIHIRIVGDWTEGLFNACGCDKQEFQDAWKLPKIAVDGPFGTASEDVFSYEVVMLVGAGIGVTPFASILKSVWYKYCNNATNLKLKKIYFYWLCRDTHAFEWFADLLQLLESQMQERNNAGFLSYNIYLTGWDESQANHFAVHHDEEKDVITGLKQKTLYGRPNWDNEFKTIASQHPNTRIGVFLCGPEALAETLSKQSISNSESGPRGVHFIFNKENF

[9] = biological target: NADPH oxidase 4 (Homo sapiens) (UniProt Q9NPH5); test: compounds shifting NOX4 Amplex Red fluorescence – cell-based, HEK293-NOX4, tetracycline-induced, NOX inhibitor project, primary screen (AID 1160); settings: HEK293-NOX4, Amplex Red H2O2 fluorescence, 45 min; higher = more signal, called active from +8 up or from −8 down
Sequence of NADPH oxidase 4 (Homo sapiens) (Q9NPH5 whole entry, looked up): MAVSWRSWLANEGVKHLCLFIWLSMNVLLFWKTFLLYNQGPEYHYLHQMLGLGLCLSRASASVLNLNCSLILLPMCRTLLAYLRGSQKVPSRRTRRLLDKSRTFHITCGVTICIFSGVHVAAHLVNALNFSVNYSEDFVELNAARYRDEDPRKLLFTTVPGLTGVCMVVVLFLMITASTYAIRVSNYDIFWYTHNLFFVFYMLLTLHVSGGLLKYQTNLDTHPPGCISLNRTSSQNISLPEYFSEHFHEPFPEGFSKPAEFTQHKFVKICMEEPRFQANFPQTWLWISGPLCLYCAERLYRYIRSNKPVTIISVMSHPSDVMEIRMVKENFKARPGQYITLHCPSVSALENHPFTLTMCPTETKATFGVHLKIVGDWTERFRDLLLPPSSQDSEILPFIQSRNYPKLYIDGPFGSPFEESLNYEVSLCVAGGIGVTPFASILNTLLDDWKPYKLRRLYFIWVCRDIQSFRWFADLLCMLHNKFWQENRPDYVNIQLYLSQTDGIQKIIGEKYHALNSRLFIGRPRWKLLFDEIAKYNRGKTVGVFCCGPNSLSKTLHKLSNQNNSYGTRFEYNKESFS

[10] = biological target: NADPH oxidase 5 (Homo sapiens) (UniProt Q96PH1); test: compounds shifting NOX5 Amplex Red fluorescence – cell-based, HEK293-NOX5, NOX inhibitor project, primary screen (AID 1161); settings: HEK293-NOX5, ionomycin, 45 min, higher = more signal
Sequence of NADPH oxidase 5 (Homo sapiens) (Q96PH1 whole entry, looked up): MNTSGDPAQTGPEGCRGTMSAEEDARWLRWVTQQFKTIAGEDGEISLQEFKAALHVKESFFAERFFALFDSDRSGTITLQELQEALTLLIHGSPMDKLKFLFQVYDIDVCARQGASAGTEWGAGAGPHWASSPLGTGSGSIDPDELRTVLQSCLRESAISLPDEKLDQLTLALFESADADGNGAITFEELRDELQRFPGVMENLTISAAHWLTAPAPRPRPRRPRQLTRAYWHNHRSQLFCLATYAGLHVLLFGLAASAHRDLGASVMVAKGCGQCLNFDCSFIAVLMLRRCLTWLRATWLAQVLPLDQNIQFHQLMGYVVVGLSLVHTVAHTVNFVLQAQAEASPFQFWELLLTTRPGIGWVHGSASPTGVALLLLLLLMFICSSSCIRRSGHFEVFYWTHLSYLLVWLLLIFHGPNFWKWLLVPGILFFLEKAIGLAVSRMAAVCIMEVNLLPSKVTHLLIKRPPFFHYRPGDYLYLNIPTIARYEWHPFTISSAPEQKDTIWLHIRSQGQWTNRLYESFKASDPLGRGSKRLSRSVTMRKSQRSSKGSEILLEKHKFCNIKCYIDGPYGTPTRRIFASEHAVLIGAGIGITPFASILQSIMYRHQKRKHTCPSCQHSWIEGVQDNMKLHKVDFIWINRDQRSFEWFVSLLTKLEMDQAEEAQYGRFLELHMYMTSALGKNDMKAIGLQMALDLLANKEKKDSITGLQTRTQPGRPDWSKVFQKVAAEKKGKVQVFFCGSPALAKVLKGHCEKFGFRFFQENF

[11] = compound effects on lung adenocarcinoma cell viability – A549, calcein-AM fluorescence, 48 h, basal, profiling panel (AID 1162); settings: higher = more signal; further: test concentration not given here
[12] = compound effects on differentiated 3T3-L1 adipocyte viability – cell-based, 3T3-L1 adipocytes, calcein-AM fluorescence, 48 h, basal, profiling panel (AID 1163); settings: 3T3-L1 adipocytes viability, higher = more signal; further: test concentration not given here
[13] = compound effects on hepatocellular carcinoma cell viability – HepG2, calcein-AM fluorescence, 48 h, basal, profiling panel (AID 1164); settings: higher = more signal; further: test concentration not given here
[14] = compound effects on multiple myeloma cell viability – MM1S, calcein-AM fluorescence, 48 h, basal, profiling panel (AID 1165); settings: higher = more signal;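 further: viability of MM1S multiple myeloma cells under basal unstimulated conditions; test concentration not given here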
[15] = calcein-AM signal in unstimulated myeloma cells – cell-based, calcein-AM fluorescence, 48 h, PK04 Diversity Set, profiling panel (AID 1166); settings: RPMI8226 myeloma viability, higher = more signal;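 further: cells grown under basal conditions without added stimulus; test concentration not given here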
[16] = JC-1 mitochondrial signal, unstimulated HepG2 cells – cell-based, JC-1 fluorescence, 24 h, 100 nL compound, profiling panel (AID 1167); settings: HepG2 mitochondrial potential, higher = more signal; further: test concentration not given here
[17] = JC-1 mitochondrial signal, unstimulated adipocytes – cell-based, JC-1 fluorescence, 3T3-L1 adipocytes, 24 h, 100 nL compound, profiling panel (AID 1168); settings: JC-1 mitochondrial fluorescence, higher = more signal, called active from +8 up or from −8 down; further: test concentration not given here
[18] = JC-1 mitochondrial signal, unstimulated myeloma cells – cell-based, JC-1 fluorescence, RPMI8226, 24 h, 100 nL compound, profiling panel (AID 1169); settings: JC-1 mitochondrial potential fluorescence, higher = more signal; further: test concentration not given here
[19] = JC-1 mitochondrial signal, unstimulated MM1S myeloma – cell-based, JC-1 fluorescence, 24 h, 100 nL compound, profiling panel (AID 1170); settings: MM1S mitochondrial potential, higher = more signal; further: test concentration not given here
[20] = resazurin metabolic signal in A549 cells – cell-based, resazurin fluorescence, 24 h, PK04 Diversity Set, profiling panel (AID 1171); settings: A549 viability, higher = more signal, called active from +8 up or from −8 down; further: test concentration not given here

SMILES	z-score [1]	composite z-score [2]	z-score [3]	z-score [4]	z-score [5]	z-score [6]	z-score [7]	z-score [8]	z-score [9]	z-score [10]	z-score [11]	z-score [12]	z-score [13]	z-score [14]	z-score [15]	z-score [16]	z-score [17]	z-score [18]	z-score [19]	z-score [20]
C=CCN(CCCC)C(=O)C1N(C(C)(C)CO)C(=O)C2C(C(=O)O)C3C=CC21O3 (stereo not given)	-0.2 (inactive) and -0.302 (inactive)	-0.255 and -0.488	0.109 (inactive) and 0.0708 (inactive)	0.134 (inactive) and 0.354 (inactive)	-0.724 (inactive) and -1.27 (inactive)	0.0135 (inactive) and -0.109 (inactive)	0.301 and -0.335	0.209 (inactive) and 0.495 (inactive)	0.0887 (inactive) and -0.0844 (inactive)	0.616 and 0.0892	-0.77 and -0.624	0.75 and 0.349	0.0674 and -0.857	1.09 and -0.12	-0.539 and 0.144	-0.553 and -0.548	-0.134 (inactive) and 0.142 (inactive)	0.354 and 0.826	-0.283 and -0.384	0.289 (inactive) and -0.11 (inactive)
Cc1ccc(S(=O)(=O)N[C@@H]2COC(=O)CC=C[C@@H](C)[C@@H]3C=C[C@H](O)[C@@H](COC(=O)CC=C[C@H]2C)O3)cc1	-0.134 (inactive) and -0.835 (inactive)	-0.217 and 0.0658	-0.178 (inactive) and -0.723 (inactive)	-0.377 (inactive) and -1.3 (inactive)	-0.603 (inactive) and 1.03 (inactive)	0.035 (inactive) and -1.47 (inactive)	0.116 and 1.08	-2.15 (inactive) and -1.22 (inactive)	0.427 (inactive) and -1.36 (inactive)	0.353 and -2.6	0.616 and -0.418	-0.347 and -0.476	0.664 and -1.95	0.0847 and -1.25	0.0913 and -0.776	-0.0139 and 0.344	-0.0698 (inactive) and 0.134 (inactive)	-0.858 and 1.11	1.32 and -1.69	0.0086 (inactive) and 0.658 (inactive)
C[N+](C)(C)CCCCCCNC(=O)[C@H]1C[C@H]2C(=O)N[C@@H](CCCC[N+](C)(C)C)C(=O)N2[C@H]1c1ccc(O)cc1	0.167 (inactive) and 0.234 (inactive)	-0.0523 and -0.127	0.453 (inactive) and 0.892 (inactive)	-1.12 (inactive) and 0.591 (inactive)	-1.11 (inactive) and -2.09 (inactive)	-1.46 (inactive) and 0.0065 (inactive)	0.0304 and -0.109	-1.5 (inactive) and 0.235 (inactive)	-0.479 (inactive) and 0.249 (inactive)	-3.22 and 0.0348	-0.512 and 0.597	0.222 and -0.596	-1.45 and -0.367	-0.602 and 0.494	-0.149 and -0.0976	-1.34 and -0.105	0.913 (inactive) and 0.345 (inactive)	-0.169 and 0.432	-0.657 and -0.528	-0.673 (inactive) and -0.0771 (inactive)
COCn1c2ccccc2c2nnc(C(C)=O)nc21	-1.46 (inactive) and -0.426 (inactive)	-0.103 and -0.0111	1.91 (inactive) and 0.558 (inactive)	-0.781 (inactive) and -1.09 (inactive)	0.68 (inactive) and 1.07 (inactive)	-1.28 (inactive) and -1.44 (inactive)	2.52 and 1.53	-0.424 (inactive) and -0.738 (inactive)	-0.773 (inactive) and -0.0619 (inactive)	-2.97 and -3.35	-0.337 and -0.197	0.745 and 0.622	-0.786 and -0.47	-0.32 and -0.151	-2.16 and -1.74	-2.92 and -0.761	0.0492 (inactive) and 0.883 (inactive)	-0.79 and -0.473	-0.189 and -0.639	-0.181 (inactive) and -0.856 (inactive)
C=CC[C@@H](O)c1ccc(O)c(F)c1	-0.024 (inactive) and 1.7 (inactive)	-0.216 and -0.0449	0.92 (inactive) and -0.126 (inactive)	0.574 (inactive) and -1.54 (inactive)	-0.0619 (inactive) and -1.38 (inactive)	0.476 (inactive) and -2.12 (inactive)	0.0996 and 0.266	-0.896 (inactive) and -0.237 (inactive)	-1.46 (inactive) and 0.42 (inactive)	-0.436 and 0.271	-0.562 and 0.575	0.207 and 0.747	-0.804 and -0.172	-1.11 and 1.1	-0.508 and -1.15	-1.48 and -0.00596	-1.3 (inactive) and 1.47 (inactive)	0.345 and 0.642	-0.347 and 1.29	-0.694 (inactive) and 0.0466 (inactive)
CCOC(=O)NN=C1C[C@@H](O)[C@@H](O)[C@@H]2[C@@H]3C(=O)N(Cc4ccccc4)C(=O)[C@@H]3CC[C@@H]12	-2.78 (inactive)	-0.641	1.04 (inactive)	0.628 (inactive)	0.979 (inactive)	0.403 (inactive)	-0.154	-0.6 (inactive)	-0.393 (inactive)	-0.365	-0.226	-0.0135	-1.29	0.599	-0.461	0.548	0.152 (inactive)	0.387	-0.979	0.0002 (inactive)
COC(=O)C1=C(C)N(Cc2ccccc2)C2=C(C(C)=O)[C@H](c3ccccc3)[C@@](O)(C(=O)OC)C(=O)N2[C@@H]1c1ccccc1	0.363 (inactive) and -0.426 (inactive)	-0.0908 and -0.118	1.65 (inactive) and 0.383 (inactive)	0.441 (inactive) and -0.0277 (inactive)	1.2 (inactive) and -1.16 (inactive)	0.419 (inactive) and -0.175 (inactive)	0.582 and 3.5	2.34 (inactive) and -3.45 (inactive)	0.687 (inactive) and 0.321 (inactive)	0.784 and 0.53	1.73 and 0.919	-0.0798 and 0.56	0.954 and 0.364	0.592 and 0.378	0.604 and 0.984	3.1 and 0.826	-1.09 (inactive) and 2.47 (inactive)	-0.938 and -0.592	-0.444 and 0.924	1.78 (inactive) and 0.197 (inactive)
COC(=O)C1=C(C)N(Cc2ccccc2)[C@]23O[C@](C(=O)OC)(C(=O)N2[C@@H]1c1ccccc1)[C@@H](c1ccccc1)[C@@H]3C(=O)c1ccccc1	-1.1 (inactive) and 0.116 (inactive)	-0.145 and -0.193	1.17 (inactive) and 0.647 (inactive)	-0.645 (inactive) and 0.238 (inactive)	0.372 (inactive) and 0.467 (inactive)	-1.38 (inactive) and 0.0752 (inactive)	1.39 and 0.0227	2.38 (inactive) and 0.648 (inactive)	0.856 (inactive) and 0.876 (inactive)	2.66 and 1.46	0.668 and 0.418	1.64 and 0.204	0.344 and 0.832	0.54 and 0.391	-0.0139 and 0.294	2.68 and 2.31	1.13 (inactive) and 0.417 (inactive)	0.535 and -0.253	-0.00272 and 0.667	0.266 (inactive) and 1.05 (inactive)
C=C[C@@H](OC)[C@H](O)c1ccc(OC)c(O)c1	0.232 (inactive) and 1.81 (inactive)	0.235 and -0.328	0.61 (inactive) and -0.257 (inactive)	0.436 (inactive) and -1.63 (inactive)	-0.28 (inactive) and -1.54 (inactive)	0.328 (inactive) and -2.34 (inactive)	0.138 and 0.185	-2.35 (inactive) and -2.11 (inactive)	-0.998 (inactive) and -1.12 (inactive)	-1.51 and -0.778	-0.72 and 0.387	1.21 and 1.57	-1.02 and 0.209	-1.16 and 0.905	-1.3 and 0.14	-0.782 and 0.179	-1.44 (inactive) and 0.912 (inactive)	-0.205 and -0.346	-0.297 and 1	-0.693 (inactive) and 0.835 (inactive)
CCOC(=O)C[C@H]1[C@H](OC(=O)c2ccccc2-c2ccccc2)[C@@H](NC(=O)Cc2ccc(OC)cc2)c2cc(OCCCO)ccc2N1C(=O)c1ccc2ccccc2n1	2.19 (inactive) and 1.32 (inactive)	-0.012 and -0.0186	3.8 (inactive) and 1.18 (inactive)	0.674 (inactive) and 0.879 (inactive)	0.366 (inactive) and -0.295 (inactive)	0.329 (inactive) and 0.627 (inactive)	0.661 and 0.0515	-0.488 (inactive) and 1.54 (inactive)	0.946 (inactive) and 0.859 (inactive)	0.365 and 0.0653	0.637 and 1.07	1.49 and 0.317	0.633 and 0.244	0.218 and 0.868	-0.765 and -0.644	3.65 and 1.61	0.611 (inactive) and 0.669 (inactive)	0.257 and -0.354	0.82 and 0.248	1.26 (inactive) and 0.555 (inactive)
COc1ccc(-c2ccc3c(n2)CCCN3CC(O)CN2CCCc3nc(-c4ccc(Br)cc4)ccc32)cc1 (stereo not given)	-0.018 (inactive) and 0.615 (inactive)	0.684 and 0.209	5.79 (inactive) and 1.91 (inactive)	1.07 (inactive) and 0.581 (inactive)	0.387 (inactive) and 0.0102 (inactive)	0.322 (inactive) and 0.32 (inactive)	-0.506 and -0.456	0.181 (inactive) and 2.63 (inactive)	0.169 (inactive) and 0.657 (inactive)	-2.32 and -0.243	0.261 and -0.331	0.163 and 0.196	-0.0242 and 0.0285	-2.63 and -0.767	-0.393 and -0.48	0.219 and -1.61	-0.136 (inactive) and -0.88 (inactive)	0.553 and 0.817	0.0404 and -0.331	-0.23 (inactive) and 0.169 (inactive)
CO[C@H]1COC(=O)[C@H](C)NC(=O)CC=C[C@@H](C)[C@H](OC)COC(=O)CC=C[C@@H]1C	0.343 (inactive)	-0.149	-0.0029 (inactive)	0.147 (inactive)	0.597 (inactive)	-0.0165 (inactive)	-0.248	1.45 (inactive)	-1.65 (inactive)	-0.796	1.51	0.459	0.235	0.0144	0.417	0.573	0.156 (inactive)	0.56	1.04	0.74 (inactive)
